Assay results published in PubChem BioAssay (Tox21).
Several values for one entry are separate records, joined by “and”; a condition that tells them apart may be missing. Equal values may be shown once. Inconclusive results are not listed. Some compounds were tested as several samples or in several runs, with calls that do not always agree. Activity calls are given as the source filed them. Unless noted, calls come from the whole dose curve; as a rule, active = well fitted curve in the direction sought with a large enough effect in the repeat runs; inconclusive = weak or mixed curves; inactive = no such curve, though single readings can be large; an effect the other way counts as inactive or inconclusive.

Assays:
[1] = qHTS assay to identify small molecule agonists of the estrogen receptor alpha (ER-alpha) signaling pathway in the presence of an antagonist - cell viability counter screen (AID 1259386);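 note: cells exposed to compounds for 22 h at 37 °C before the viability read; nearly all actives have a fitted effect of over 30% in size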; note: potency is the fitted concentration of half-maximal effect
Method in brief: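 Viability counter screen using VM7Luc4E2 (full-length ER-alpha, four ERE-luciferase). The cells were treated with compounds alongside ICI-182,780 10.0nM for 22hr, and live-cell protease fluorescence was quantified with CellTiter-Fluor.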

[2] = biological target: Progesterone receptor (Homo sapiens) (UniProt P06401); assay: qHTS assay to identify small molecule agonists of the progesterone receptor (PR) signaling pathway (AID 1346784; calls by dose curve; note: nearly all actives have a fitted effect of over 30% in size; note: potency is the fitted concentration of half-maximal effect)
Chain of Progesterone receptor (Homo sapiens) (P06401 whole entry, looked up): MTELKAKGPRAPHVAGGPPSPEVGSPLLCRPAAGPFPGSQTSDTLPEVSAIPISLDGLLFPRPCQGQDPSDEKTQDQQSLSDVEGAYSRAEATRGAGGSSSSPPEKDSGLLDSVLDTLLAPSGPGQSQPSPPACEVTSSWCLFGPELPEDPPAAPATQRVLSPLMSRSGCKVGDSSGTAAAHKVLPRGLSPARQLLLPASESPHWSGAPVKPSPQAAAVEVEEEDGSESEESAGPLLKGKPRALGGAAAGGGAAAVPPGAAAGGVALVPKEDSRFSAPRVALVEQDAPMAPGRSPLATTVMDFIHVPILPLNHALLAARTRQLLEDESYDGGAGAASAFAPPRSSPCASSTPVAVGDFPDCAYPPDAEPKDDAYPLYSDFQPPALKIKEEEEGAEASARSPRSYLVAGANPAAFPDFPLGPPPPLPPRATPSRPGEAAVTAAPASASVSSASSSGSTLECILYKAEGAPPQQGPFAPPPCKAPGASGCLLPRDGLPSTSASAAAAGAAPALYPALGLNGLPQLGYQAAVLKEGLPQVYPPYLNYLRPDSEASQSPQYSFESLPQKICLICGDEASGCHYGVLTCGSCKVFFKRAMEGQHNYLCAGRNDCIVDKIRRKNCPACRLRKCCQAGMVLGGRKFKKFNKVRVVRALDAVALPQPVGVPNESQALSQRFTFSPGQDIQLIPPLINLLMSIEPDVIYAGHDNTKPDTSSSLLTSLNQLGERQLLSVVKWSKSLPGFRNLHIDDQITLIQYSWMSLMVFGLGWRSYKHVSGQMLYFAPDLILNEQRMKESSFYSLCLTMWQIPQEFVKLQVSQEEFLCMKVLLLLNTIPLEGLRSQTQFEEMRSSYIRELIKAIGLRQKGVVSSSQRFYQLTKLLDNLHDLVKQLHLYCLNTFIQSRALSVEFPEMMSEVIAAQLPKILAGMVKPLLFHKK
Method in brief: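 Cells (PR-UAS-bla HEK 293T, GripTite) were plated in assay medium containing 2% charcoal-stripped FBS and incubated 6 hr. Test compounds in DMSO were added for 16 hr at 37C. FRET substrate was then loaded for 2 hr at room temperature before fluorescence reading.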

[3] = biological target: Progesterone receptor (Homo sapiens) (UniProt P06401); assay: qHTS assay to identify small molecule antagonists of the progesterone receptor (PR) signaling pathway (AID 1346795; active = well fitted inhibition curve with a large enough effect in the signal ratio in the repeat runs, not every such curve was filed as active; the % refers to the signal ratio)
Method in brief: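 Antagonist mode: compounds tested against 1 nM (final) promegestone stimulation in HEK293T cells expressing PR-UAS-bla reporter, 16 hr at 37C, 5% CO2; beta-lactamase activity detected via B/G FRET substrate after 2 hr at room temperature.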

[4] = qHTS assay to identify small molecule antagonists of the progesterone receptor (PR) signaling pathway - cell viability counter screen (AID 1346798); note: series mostly up to about 92 µM; nearly all actives have a fitted effect of over 50% in size
Method in brief: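 Counter screen for cytotoxicity: viability of PR-UAS-bla HEK293T cells was measured with CellTiter-Glo luminescence following 16 hr compound exposure in the presence of R5020.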

[5] = qHTS assay to identify small molecule agonists of the progesterone receptor (PR) signaling pathway - cell viability counter screen (AID 1346799; calls by dose curve; note: nearly all actives have a fitted effect of over 45% in size; note: potency is the fitted concentration of half-maximal effect)
Method in brief: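 Cells (PR-UAS-bla HEK293T) are plated at 3,000/well in 2% charcoal-stripped FBS medium, rested 6 hr, dosed and incubated 16 hr at 37C. CellTiter-Glo is then added and luminescence measured after 30 min at room temperature.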

[6] = qHTS assay to identify small molecule antagonists of the TGF-beta/Smad signaling pathway - cell viability counter screen (AID 1346824); note: nearly all actives have a fitted effect of over 50% in size
Method in brief: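 SBE-bla HEK 293T cells, incubated overnight, then compound plus 0.25 ng/mL TGF-beta1 (stock added) for 5 hr at 37 C. Viability was read in the same wells by CellTiter-Glo luminescence after 30 min at room temperature.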

[7] = qHTS assay to identify small molecule agonists of the TGF-beta/Smad signaling pathway - cell viability counter screen (AID 1346829); note: top concentration of the series differs between compounds; nearly all actives have a fitted effect of over 45% in size
Method in brief: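 HEK 293T SBE-bla line, 5 hr compound exposure at 37 C, multiplexed CellTiter-Glo viability read by luminescence.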

[8] = qHTS assay to identify small molecule agonists of the TGF-beta/Smad signaling pathway (AID 1346859; active = well fitted activation curve with a large enough effect in the signal ratio in the repeat runs, not every such curve was filed as active; the % refers to the signal ratio; note: series mostly up to about 77 µM)
Method in brief: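 Reporter line: HEK 293T with stably integrated SBE-controlled beta-lactamase. Compound exposure lasts 5 hr at 37 C and 5% CO2; substrate loading follows for 2 hr at room temperature, with emission read at 460 and 530 nm.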

[9] = Caspase-3/7 induction in HepG2 cells by small molecules, qHTS assay (AID 1346978); note: nearly all actives have a fitted effect of over 15% in size
Method in brief: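 Wild-type HepG2 cells, 2,000/well, settled 5 hr at 37 C and 5% CO2, then compound-treated for 17 hr; caspase-3/7 activity read by luminescent Caspase-Glo 3/7 after 30 min at room temperature.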

[10] = Caspase-3/7 induction in CHO-K1 cells by small molecules, qHTS cell viability counter screen (AID 1346979); note: nearly all actives have a fitted effect of over 35% in size; note: potency is the fitted concentration of half-maximal effect
Method in brief: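 Cytotoxicity counter screen run in parallel with the caspase-3/7 assay: CHO-K1 cells, 16hr compound treatment at 37C, then CellTiter-Fluor for 1hr before fluorescence reading.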

[11] = Caspase-3/7 induction in CHO-K1 cells by small molecules, qHTS assay (AID 1346980); note: nearly all actives have a fitted effect of over 15% in size
Method in brief: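 Wild-type CHO-K1 cells exposed to compounds for 17hr at 37 C, 5% CO2. Caspase-3/7 activity then measured by Caspase-Glo 3/7 luminescence after 30min at room temperature.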

[12] = Caspase-3/7 induction in HepG2 cells by small molecules, qHTS cell viability counter screen (AID 1346981); note: nearly all actives have a fitted effect of over 30% in size; note: potency is the fitted concentration of half-maximal effect
Method in brief: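 Viability determined by CellTiter-Fluor fluorescence in HepG2 wells also used for the luminescent Caspase-Glo 3/7 read. Compounds were present for 16 hr at 37 C, 5% CO2 before reagent addition.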

[13] = biological target: Nuclear receptor subfamily 1 group I member 2 (Rattus norvegicus) (UniProt Q9R1A7); assay: Rat pregnane X receptor (rPXR) activation by small molecules, qHTS assay (AID 1346983); conditions: rPXR luciferase reporter cells, One-Glo luminescence, 24 h; stronger effect = higher value; note: nearly all actives have a fitted effect of over 20% in size
Chain of Nuclear receptor subfamily 1 group I member 2 (Rattus norvegicus) (Q9R1A7 whole entry, looked up): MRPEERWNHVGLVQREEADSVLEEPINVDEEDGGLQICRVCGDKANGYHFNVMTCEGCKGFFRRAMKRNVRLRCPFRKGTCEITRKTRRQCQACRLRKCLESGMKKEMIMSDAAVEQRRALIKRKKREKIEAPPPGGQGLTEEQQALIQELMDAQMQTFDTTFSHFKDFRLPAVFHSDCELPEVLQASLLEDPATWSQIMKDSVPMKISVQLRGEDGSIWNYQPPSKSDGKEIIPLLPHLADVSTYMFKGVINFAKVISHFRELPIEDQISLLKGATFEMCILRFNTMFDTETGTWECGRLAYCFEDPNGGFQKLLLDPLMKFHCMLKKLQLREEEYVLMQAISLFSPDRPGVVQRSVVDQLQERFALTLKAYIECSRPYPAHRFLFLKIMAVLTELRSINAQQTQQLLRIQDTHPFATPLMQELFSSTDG
Method in brief: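 Cell-based rPXR activation assay: rPXR cells, 2,000 per well, rested 5hr at 37 C, then exposed to compounds in DMSO for 24 hr at 37 C. Luciferase activity read by One-Glo luminescence after 30 min at room temperature.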

[14] = biological target: Thyrotropin-releasing hormone receptor (Homo sapiens) (UniProt P34981); assay: qHTS assay to identify small molecule antagonists of the thyrotropin-releasing hormone receptor (TRHR) signaling pathway (AID 1346877; active = well fitted inhibition curve with a large enough effect in the repeat runs, not every such curve was filed as active; note: series mostly up to about 51 µM)
Chain of Thyrotropin-releasing hormone receptor (Homo sapiens) (P34981 whole entry, looked up): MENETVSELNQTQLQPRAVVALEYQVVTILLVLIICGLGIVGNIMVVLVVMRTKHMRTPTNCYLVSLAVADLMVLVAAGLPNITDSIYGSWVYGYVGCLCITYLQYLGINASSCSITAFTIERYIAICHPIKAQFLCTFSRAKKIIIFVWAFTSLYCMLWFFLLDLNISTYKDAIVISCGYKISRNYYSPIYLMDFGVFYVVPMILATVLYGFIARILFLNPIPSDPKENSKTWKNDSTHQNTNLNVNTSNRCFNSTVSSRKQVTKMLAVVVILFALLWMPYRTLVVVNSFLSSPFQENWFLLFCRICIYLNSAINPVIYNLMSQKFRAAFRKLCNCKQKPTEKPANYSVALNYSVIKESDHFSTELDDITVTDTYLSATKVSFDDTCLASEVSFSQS
Method in brief: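 Following an 18 h incubation at 37 °C and a 2 h calcium dye load, TRHR-HEK293 cells were exposed to compound (5 min, room temperature) and challenged with TRH, 1 nM final.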

[15] = biological target: Thyrotropin-releasing hormone receptor (Homo sapiens) (UniProt P34981); assay: qHTS assay to identify small molecule agonists of the thyrotropin-releasing hormone receptor (TRHR) signaling pathway (AID 1346891; calls by dose curve;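 note: HEK293 cells expressing TRHR with calcium dye readout; series mostly up to about 58 µM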)
Method in brief: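 Cells: TRHR-Hek293, seeded and incubated 18 h. Dye loading: 2 h at 37 °C. Compound added from DMSO stock by pin tool. Read-out: kinetic calcium fluorescence over 3 min.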

[16] = Human pregnane X receptor (PXR) small molecule agonists, qHTS cell viability counter screen (AID 1346977); note: nearly all actives have a fitted effect of over 50% in size
Method in brief: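 Cytotoxicity counter screen run in the same wells as the PXR luciferase assay, using PXR-Luc HepG2 cells in charcoal-stripped serum medium. Viability: CellTiter-Fluor fluorescence after 24hr compound treatment.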

[17] = biological target: Nuclear receptor subfamily 1 group I member 2 (Homo sapiens) (UniProt O75469); assay: Human pregnane X receptor (PXR) small molecule agonists, qHTS assay (AID 1346982); note: nearly all actives have a fitted effect of over 35% in size; note: potency is the fitted concentration of half-maximal effect
Chain of Nuclear receptor subfamily 1 group I member 2 (Homo sapiens) (O75469 whole entry, looked up): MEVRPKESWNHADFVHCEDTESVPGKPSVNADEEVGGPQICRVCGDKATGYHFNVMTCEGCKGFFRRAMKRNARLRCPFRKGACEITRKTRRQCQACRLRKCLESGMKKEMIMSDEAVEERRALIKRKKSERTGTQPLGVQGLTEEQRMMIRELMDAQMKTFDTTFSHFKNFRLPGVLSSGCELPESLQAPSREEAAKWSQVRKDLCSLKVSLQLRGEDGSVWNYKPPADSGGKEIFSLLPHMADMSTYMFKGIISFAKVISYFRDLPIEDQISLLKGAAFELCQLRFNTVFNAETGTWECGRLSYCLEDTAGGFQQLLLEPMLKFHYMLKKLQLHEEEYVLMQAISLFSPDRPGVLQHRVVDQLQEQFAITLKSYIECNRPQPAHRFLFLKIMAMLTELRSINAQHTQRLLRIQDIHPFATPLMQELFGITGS
Method in brief: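 Compound-induced hPXR transactivation of a CYP3A4 luciferase reporter was scored in HepG2 PXR-Luc cells over 24 hr at 37 C, 5% CO2, by luminescence.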

[18] = biological target: Cytochrome P450 2D6 (Homo sapiens) (UniProt P10635); assay: Cytochrome P450 Family 2 Subfamily D Member 6 (CYP2D6) small molecule antagonists: luciferase reporter qHTS assay (AID 1671196); note: nearly all actives have a fitted effect of over 50% in size; note: potency is the fitted concentration of half-maximal effect
Chain of Cytochrome P450 2D6 (Homo sapiens) (P10635 whole entry, looked up): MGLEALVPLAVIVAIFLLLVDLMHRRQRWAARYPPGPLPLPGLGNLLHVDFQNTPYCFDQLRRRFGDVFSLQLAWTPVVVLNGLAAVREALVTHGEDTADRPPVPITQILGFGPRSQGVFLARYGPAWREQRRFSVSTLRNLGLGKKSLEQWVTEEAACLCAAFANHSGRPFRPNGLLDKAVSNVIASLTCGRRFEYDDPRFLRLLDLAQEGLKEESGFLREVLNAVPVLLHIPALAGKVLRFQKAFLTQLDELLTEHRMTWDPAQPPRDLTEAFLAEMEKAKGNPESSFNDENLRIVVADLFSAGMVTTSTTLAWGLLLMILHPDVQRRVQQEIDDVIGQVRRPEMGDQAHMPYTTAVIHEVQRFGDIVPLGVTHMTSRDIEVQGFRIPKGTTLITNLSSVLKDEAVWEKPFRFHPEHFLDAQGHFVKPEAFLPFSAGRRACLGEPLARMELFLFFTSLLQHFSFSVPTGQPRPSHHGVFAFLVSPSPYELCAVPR
Method in brief: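 Each well received CYP2D6 with its proluciferin substrate and chemical, sat 10 min, then got NADPH regeneration solution for 1 h at room temperature. Luminescence in RLU served as the activity measure.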

[19] = biological target: Cytochrome P450 2C19 (Homo sapiens) (UniProt P33261); assay: Cytochrome P450 Family 2 Subfamily C Member 19 (CYP2C19) small molecule antagonists: luciferase reporter qHTS assay (AID 1671197); note: nearly all actives have a fitted effect of over 65% in size; note: potency is the fitted concentration of half-maximal effect
Chain of Cytochrome P450 2C19 (Homo sapiens) (P33261 whole entry, looked up): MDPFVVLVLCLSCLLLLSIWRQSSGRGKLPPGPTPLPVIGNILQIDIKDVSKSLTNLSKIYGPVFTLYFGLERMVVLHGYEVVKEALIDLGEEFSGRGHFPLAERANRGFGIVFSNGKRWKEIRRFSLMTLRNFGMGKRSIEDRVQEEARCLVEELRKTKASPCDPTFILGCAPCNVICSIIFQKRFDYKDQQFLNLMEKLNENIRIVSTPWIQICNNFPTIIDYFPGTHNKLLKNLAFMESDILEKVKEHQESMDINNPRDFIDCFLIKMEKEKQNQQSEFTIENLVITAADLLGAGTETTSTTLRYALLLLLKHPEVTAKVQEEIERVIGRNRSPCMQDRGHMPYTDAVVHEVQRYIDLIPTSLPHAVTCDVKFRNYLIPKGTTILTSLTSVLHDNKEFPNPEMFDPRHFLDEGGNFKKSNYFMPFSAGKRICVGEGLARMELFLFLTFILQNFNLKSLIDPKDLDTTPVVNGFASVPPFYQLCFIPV
Method in brief: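 First, compounds are pinned into enzyme-substrate mix and held 10 min at room temperature. Second, NADPH regeneration solution is added and plates incubate 1 h at 37C. Third, detection reagent is added and luminescence read after 20 min.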

[20] = biological target: Nuclear receptor subfamily 1 group I member 2 (Homo sapiens) (UniProt O75469); assay: CYP3A4 induction through human pregnane X receptor (PXR) by small molecules, qHTS assay (AID 1346984); note: nearly all actives have a fitted effect of over 40% in size
Method in brief: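 Readings come from a luciferase reporter: DPX-2 cells, which are HepG2 cotransfected with PXR and a CYP3A4-promoter construct, were exposed to test compounds for 24 h at 37C before One-Glo detection.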
% is set by controls: 0 for no effect and ±100 for the full control effect.

O=S(=O)(O)NC1CCCCC1
4.12 µM (active) and inactive: Potency [2]
inactive: Potency [1] | outcome [3] | Potency [4] | Potency [5] | outcome [6] | Potency [7] | outcome [8] | Potency [9] | Potency [10] | outcome [11] | Potency [12] | max activation [13] -1.36%

C1N2CN3CN1CN(C2)C3
inactive: Potency [1] | Potency [2] | outcome [3] | Potency [4] | Potency [5] | outcome [6] | outcome [8] | outcome [14] | outcome [15] | Potency [16] | Potency [9] | Potency [10] | outcome [11] | Potency [12] | Potency [17] | Potency [18] | Potency [19]

NC(=O)c1ccccc1O
inactive: Potency [1] | Potency [2] | outcome [3] | Potency [4] | Potency [5] | outcome [6] | outcome [8] | outcome [14] | outcome [15] | Potency [16] | Potency [9] | Potency [10] | outcome [11] | Potency [12] | Potency [17] | max activation [13] -6.5% | outcome [20] | Potency [18] | Potency [19]

CCCC(CCC)C(=O)O
inactive: Potency [1] | Potency [2] | outcome [3] | Potency [4] | Potency [5] | outcome [6] | outcome [8] | outcome [14] | outcome [15] | Potency [16] | Potency [9] | Potency [10] | outcome [11] | Potency [12] | max activation [13] 6.66% | outcome [20] | Potency [18] | Potency [19]

O=C(O)CCCCC(=O)O
inactive: Potency [1] | Potency [2] | outcome [3] | Potency [4] | Potency [5] | outcome [6] | Potency [7] | outcome [8] | outcome [14] | outcome [15] | Potency [9] | Potency [10] | outcome [11] | Potency [12] | max activation [13] -1.24% | outcome [20] | Potency [18] | Potency [19]

O=C(C1CCCCC1)N1CC(=O)N2CCc3ccccc3C2C1 (centres undefined)
inactive: Potency [1] | Potency [2] | outcome [3] | Potency [4] | Potency [5] | outcome [6] | Potency [7] | outcome [14] | outcome [15] | Potency [9] | Potency [10] | outcome [11] | Potency [12] | Potency [18]
active: Potency [17] 30.6 µM | Potency [19] 7.95 µM and 17.8 µM and 9.77 µM

CCCC(O)C(CC)CO (centres undefined)
inactive: Potency [1] | Potency [2] | outcome [3] | Potency [4] | Potency [5] | outcome [6] | Potency [7] | outcome [8] | Potency [16] | Potency [9] | Potency [10] | outcome [11] | Potency [12] | Potency [17] | max activation [13] -6.82% | outcome [20] | Potency [18] | Potency [19]

O=C(O)c1cc(N=Nc2ccc(S(=O)(=O)Nc3ccccn3)cc2)ccc1O
inactive: Potency [2] | outcome [3] | Potency [4] | Potency [5] | outcome [6] | outcome [8] | Potency [9] | outcome [11] | max activation [13] -4.4% | outcome [20] | Potency [18]
56.6 µM (active) and inactive: Potency [19]
active: Potency [1] 61.3 µM and 30.6 µM and 29.8 µM | Potency [10] 34.5 µM and 54.5 µM and 26.6 µM | Potency [12] 27.4 µM and 48.6 µM and 23.7 µM

Cc1cc(=O)n(-c2ccccc2)n1C
inactive: Potency [1] | Potency [2] | outcome [3] | Potency [4] | Potency [5] | outcome [6] | outcome [8] | outcome [14] | outcome [15] | Potency [9] | Potency [10] | outcome [11] | Potency [12] | Potency [18] | Potency [19]

CC(C)(Oc1ccc(C2CC2(Cl)Cl)cc1)C(=O)O (centres undefined)
inactive: Potency [1] | Potency [2] | outcome [3] | Potency [4] | Potency [5] | outcome [6] | outcome [8] | Potency [9] | Potency [10] | outcome [11] | Potency [12] | max activation [13] -3.49% | outcome [20] | Potency [18] | Potency [19]

Oc1ccc(/C=C/c2cc(O)cc(O)c2)cc1
inactive: Potency [1] | Potency [4] | Potency [5] | outcome [6] | Potency [7] | outcome [8] | outcome [14] | outcome [15] | Potency [9] | outcome [11] | Potency [12] | max activation [13] -1.25% | outcome [20]
active: Potency [10] 69.2 µM and 61.1 µM | Potency [17] 61.7 µM and 30.6 µM and 29.8 µM

NNC(=O)c1ccncc1
40 µM (active) and inactive: Potency [18]
active: Potency [19] 15.9 µM and 2.97 µM and 17.4 µM
inactive: Potency [1] | Potency [2] | outcome [3] | Potency [4] | Potency [5] | outcome [6] | outcome [8] | Potency [9] | Potency [10] | outcome [11] | Potency [12] | Potency [17]

O=C(O)CCCCCCCC(=O)O
inactive: Potency [1] | Potency [2] | outcome [3] | Potency [4] | Potency [5] | outcome [6] | outcome [8] | outcome [14] | outcome [15] | Potency [9] | Potency [10] | outcome [11] | Potency [12] | Potency [18] | Potency [19]

C[C@]12C=CC(=O)C=C1CC[C@@H]1[C@@H]2[C@@H](O)C[C@@]2(C)[C@H]1CC[C@]2(O)C(=O)CO
78.6 µM (active) and inactive: Potency [19]
inactive: Potency [1] | Potency [4] | Potency [5] | outcome [6] | outcome [8] | Potency [16] | Potency [9] | Potency [10] | outcome [11] | Potency [12] | Potency [17] | Potency [18]

Cn1cc[nH]c1=S
inactive: Potency [1] | Potency [2] | outcome [3] | outcome [6] | outcome [8] | Potency [9] | Potency [10] | outcome [11] | Potency [12] | max activation [13] -0.0972% | Potency [18] | Potency [19]
43.2 µM (active) and inactive: Potency [5]
